Compound activity (PubChem BioAssay)
D2 PAM-1: HTS Assay for Positive Allosteric Modulators of the Human D2 Dopamine Receptor: Primary Screen for Potentiators. D(2) dopamine receptor (Homo sapiens), P14416. HEK293 T-REx D2, calcium flux, EC20 dopamine potentiation. potentiation, % at 10 µM. actives 0.34% (n = 340,000);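 active means potentiation over 3 SD above the plate norm, cut at about 30% in these data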
Target sequence (P14416 whole entry, looked up): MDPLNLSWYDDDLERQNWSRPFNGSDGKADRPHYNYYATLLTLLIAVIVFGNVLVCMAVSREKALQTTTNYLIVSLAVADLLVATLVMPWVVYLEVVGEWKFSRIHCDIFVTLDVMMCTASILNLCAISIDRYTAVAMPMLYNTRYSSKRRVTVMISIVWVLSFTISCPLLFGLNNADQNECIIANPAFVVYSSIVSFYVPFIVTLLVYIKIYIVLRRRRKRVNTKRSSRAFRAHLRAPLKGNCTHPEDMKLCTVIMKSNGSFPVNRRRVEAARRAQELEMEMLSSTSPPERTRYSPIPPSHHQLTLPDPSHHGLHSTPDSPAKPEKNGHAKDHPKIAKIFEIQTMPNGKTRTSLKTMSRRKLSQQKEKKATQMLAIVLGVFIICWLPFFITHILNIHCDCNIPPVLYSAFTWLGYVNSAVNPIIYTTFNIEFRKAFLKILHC
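Primary screen. Calcium kinetics in induced HEK293 T-REx D2 cells: compound pre-addition 180 s, EC20 dopamine, 180 s more.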
D2 antag: HTS Assay for Allosteric Antagonists of the Human D2 Dopamine Receptor: Primary Screen for Antagonists. D(2) dopamine receptor (Homo sapiens), P14416. HEK293 TREx D2 cells, calcium flux, dopamine EC80. inhibition, % at 10 µM. actives 2% (n = 340,000); in the data active means inhibition above about 30%; inactive means below that, where a call was filed
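Read-out: kinetic calcium fluorescence (1 cycle/s) in inducible HEK293 T-REx D2 cells after an EC80 dopamine addition that followed 180 s compound preincubation. Loss of the dopamine response indicates antagonism.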
D2 PAM-2: Beta-Arrestin HTS for Positive Allosteric Modulators of the Human D2 Dopamine Receptor: Potentiators; D(2) dopamine receptor (Homo sapiens), P14416; DiscoveRx D2 beta-arrestin cells, luminescence, 90 min; 100% = 57 uM dopamine signal; potentiation, % (test concentration not listed); actives 0.23% (n = 360,000); in the data active means potentiation above about 50%
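D2 cells co-treated with compound plus 50 nM dopamine (EC20) for 90 min at 37 deg C to detect potentiation. Beta-arrestin recruitment was read as enzyme-fragment luminescence after 1 h at ambient temperature. Full response was set by 57 uM dopamine.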
D2 ag-1: HTS Assay for Allosteric Agonists of the Human D2 Dopamine Receptor: Primary Screen for Agonists; D(2) dopamine receptor (Homo sapiens), P14416; HEK293 T-REx D2 cells, calcium flux agonist mode; activation, % at 2 µM; actives 0.53% (n = 340,000); AID 485358, 2010;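 active means activation over 3 SD above normal in the single-dose calcium agonist read, cut at about 30% in these data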
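Calcium-flux readout, 1 cycle/sec over 180 s following compound pin transfer, in inducible HEK293 Trex D2 cells (force-coupled); dopamine controls included. Positive calcium responses during this window marked compounds as potential agonists.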
D2 ag-2: Beta-Arrestin HTS for Positive Allosteric Modulators of the Human D2 Dopamine Receptor: Agonists; D(2) dopamine receptor (Homo sapiens), P14416; DiscoveRx PathHunter D2 beta-arrestin, luminescence, 90 min; 100% = 57 uM dopamine signal; activation, % (test concentration not listed); actives 0.084% (n = 360,000); in the data active means activation above about 40%
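DiscoveRx PathHunter D2 beta-arrestin cells (2,100/well) attached overnight, then compound-stimulated 90 min at 37 C in HBSS/10 mM HEPES/0.1% Tween-20 buffer; beta-galactosidase complementation read by luminescence after 1 h at ambient temperature. Dopamine 57 uM final (EC100) as control.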
A number is an active result; 0 = inactive; - = not tested or not shown; ! = not active in a repeat. Sampled rows, rich in hits. Any-hit rate of the full collection: about 2.4%.

SMILES	D2 PAM-1	D2 antag	D2 PAM-2	D2 ag-1	D2 ag-2
CCCS(=O)(=O)c1ncc(Cl)c(C(=O)N(Cc2ccccc2)Cc2ccco2)n1	0	-	-	0	-
O=C(c1ccco1)N(Cc1ccccc1)Cc1ccccn1	0	56.6	0	0	0
CCc1c(C)sc2c1CCN(C(=O)Nc1cc(Cl)c(OC)cc1OC)C2c1ccccc1 (stereo not given)	0	-	-	0	-
CC(=O)N1CCCc2cc(S(=O)(=O)NCc3ccc(OC(C)C)cc3)ccc21	0	-	-	0	-
COc1ccc(CSc2nc(C)cc(=O)[nH]2)cc1Br	0	0	0	0	0
COC(=O)c1cccc(NC(=O)CCc2cc(OC)c(OC)c(OC)c2)c1	0	0	0	0	0
COc1cccc(-c2cc(C(=O)N3CCOCC3)no2)c1	0	0	0	0	0
CC(C)C[C@@H](C(=O)NC1CCN(Cc2ccccc2)CC1)N1C(=O)N2CCc3c([nH]c4ccccc34)[C@@]2(C)C1=O	0	30.9	0	0	0
COc1ccc(C2NC(=O)NC(C)=C2C(=O)OCc2ccccc2)cc1 (stereo not given)	0	0	0	0	0
O=C(NCc1ccccc1CN1CCCC1)c1cc2cc(Cl)ccc2o1	0	40	0	0	0
COc1ccc(CCN(C)C/C=C/c2ccccc2[N+](=O)[O-])cc1OC	0	57	0	0	0
COc1ccc(-c2cc(C(=O)Nc3ccccc3SC)no2)cc1	-	-	0	-	0
Cn1ccnc1SCC(=O)Nc1ccc([N+](=O)[O-])cn1	0	0	0	0	0
COc1ccc(N=Cc2c(O)n(-c3cccc(C)n3)c(=O)c3ccccc23)cc1	0	32.0	0	0	0
CC(=O)c1cccc(NC(=O)c2noc3c2CSc2ccccc2-3)c1	-	-	-	0	-
Cc1oncc1C(=O)Nc1ccc(C(F)(F)F)cc1	0	36	0	0	0
COc1cc(NC(=O)c2cc(-c3cccc(OC)c3)n[nH]2)cc(OC)c1	0	-	-	0	-
O=C(Cc1ccccc1)NCC1COc2ccccc2O1 (stereo not given)	-	-	0	-	0
Cn1c(=O)c2c(nc(NCc3ccco3)n2C/C=C/c2ccccc2)n(C)c1=O	0	0	64	0	0
CC1CCCN(CCCNC(=O)c2ccc(NC(=O)C3=CSCCO3)cc2)C1 (stereo not given)	0	0	0	0	0
COc1cc(C(=O)OCCn2c(=O)c3c(ncn3CCN(C)C)n(C)c2=O)cc(OC)c1OC	0	34	0	0	0
CCC(CC)c1nnc(NC(=O)CS(=O)(=O)Cc2ccccc2)s1	-	-	0	-	0
COc1cccc(CC2(CO)CCCN(Cc3ccccc3Cl)C2)c1 (stereo not given)	0	0	0	0	0
COC(=O)c1nn(-c2cccc(C)c2)c2nnc(Cc3ccccc3)c(=O)n12	0	63.1	0	0	0
COc1ccc(-c2cc(C(=O)NC(C)c3ccccn3)c3ccccc3n2)cc1OC (stereo not given)	44	0	0	0	0
SMILES	D2 PAM-1	D2 antag	D2 PAM-2	D2 ag-1	D2 ag-2
COc1cc2c(cc1OC)C(c1cc3ccc(C)cc3[nH]c1=O)N(C(=O)c1ccco1)CC2 (stereo not given)	0	0	0	0	0
O=C(COC(=O)/C=C/C(=O)N1CCN(c2ccccc2)CC1)NC(c1ccccc1)c1ccccc1	0	69	0	0	0
Cc1cccc(C)c1NC(=O)CNC(=O)CN1C(=O)NC2(CCc3ccccc32)C1=O (stereo not given)	0	33.2	0	0	0
Cc1ccccc1C(=O)Nc1ccc2oc(-c3ccc(Cl)c(Cl)c3)nc2c1	0	-	-	-	-
Cc1cc(-c2nn(-c3ccccc3F)cc2CN2CCC(C(N)=O)CC2)c(C)s1	0	0	0	0	0
NNC(=O)c1ccc(COCC(F)(F)F)cc1	0	53	0	0	0
CCOc1ccccc1NC(=O)CCNS(=O)(=O)c1cccc2nonc12	0	0	0	0	0
Fc1cccc(Cc2noc(CN3CCOCC3)n2)c1	0	0	0	0	0
COc1cc2c(C#CCCO)c(-c3ccsc3)oc(=O)c2cc1OC	-	-	0	-	0
CCc1ccc(NC(=O)COC(=O)c2nc3nc(C)cc(C)n3n2)cc1	37.3	40.6	0	0	0
CCC(C(=O)Nc1cc(Cl)ccc1OC)c1ccccc1 (stereo not given)	0	0	0	0	0
COc1ccccc1Nc1nn2c(=O)c3ccc(C(=O)N4CCCC(C)C4)cc3nc2s1 (stereo not given)	37!	0	0	0	0
CC1(C)CC(=O)C2=C(C1)N1C(=C(C#N)C2c2ccccc2Cl)N=C(N)c2ccccc21 (stereo not given)	0	35.8	0	0	0
